The record followed here is PubChem BioAssay AID1671190 (National Center for Advancing Translational Sciences (NCATS), 2021).

In all, about 580,000 compounds went through this assay and about 6,100 (1.1%) were called active. Roughly 15% stayed inconclusive and do not appear here. The sample as a whole holds a higher share of actives than the screen did. Values without a mark were called inactive. Calls follow the shape of the dose curve; as a rule, active = well fitted inhibition curve with a large enough effect; inconclusive = small, poorly fitted or top-dose-only effect, or another doubt; inactive = no such curve, though single readings can be large or run the other way.
% is scaled to controls: 0 for no effect and ±100 for the full control effect; potency is read from the fitted curve at half-maximal effect.

Chain of Polyunsaturated fatty acid lipoxygenase ALOX12 (Homo sapiens) (P18054 whole entry, looked up): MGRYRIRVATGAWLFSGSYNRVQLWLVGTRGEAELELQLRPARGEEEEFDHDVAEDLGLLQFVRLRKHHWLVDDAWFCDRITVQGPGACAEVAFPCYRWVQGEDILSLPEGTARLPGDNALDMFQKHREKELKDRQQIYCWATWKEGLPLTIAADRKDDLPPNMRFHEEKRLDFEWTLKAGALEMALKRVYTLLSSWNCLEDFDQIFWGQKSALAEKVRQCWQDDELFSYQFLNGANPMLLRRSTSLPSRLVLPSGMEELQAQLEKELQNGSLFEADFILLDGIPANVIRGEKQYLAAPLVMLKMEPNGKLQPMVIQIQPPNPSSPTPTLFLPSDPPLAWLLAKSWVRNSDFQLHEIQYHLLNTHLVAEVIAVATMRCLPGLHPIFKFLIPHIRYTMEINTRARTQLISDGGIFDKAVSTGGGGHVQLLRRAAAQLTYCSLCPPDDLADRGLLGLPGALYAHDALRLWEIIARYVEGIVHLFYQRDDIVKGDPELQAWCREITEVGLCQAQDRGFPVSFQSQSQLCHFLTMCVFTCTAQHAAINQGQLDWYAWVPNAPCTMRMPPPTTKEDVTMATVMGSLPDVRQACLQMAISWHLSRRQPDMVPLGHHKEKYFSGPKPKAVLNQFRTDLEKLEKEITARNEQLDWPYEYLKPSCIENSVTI

In the test the target is Polyunsaturated fatty acid lipoxygenase ALOX12 (Homo sapiens) (UniProt P18054). Description: Primary qHTS assay for inhibitors of human arachidonate 12S-lipoxygenase (ALOX12): Round 2. The following applies: purified 12hLO, xylenol orange hydroperoxide absorbance; series mostly up to 108 µM; activity change, negative = inhibition: at the top concentration. Put shortly:
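Purified human 12hLO at 150 nM in 25 mM Hepes, 0.01% Triton X-100, pH 7.0, preincubated 15 min at room temperature with compound. Reaction started with 40 uM arachidonic acid, 30 min at room temperature. Hydroperoxide measured by Fe-xylenol orange, 573/405 nm absorbance ratio.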
A general note: In qHTS, concentration-response curves come from the screen itself.
For the compound `Cc1ccccc1CN(CC1CCCO1)C(=O)c1cccc(CCC(C)(C)O)c1` (stereo not given), the “activity change, negative = inhibition” value is 80.5%.

For `C=CCNC(=O)COc1coc(CN2CCN(Cc3ccccc3)CC2)cc1=O`, the “activity change, negative = inhibition” value was 30.2%.

Turning to `Cc1ccccc1Nc1nc(C(=O)NCCCN2CCOCC2)cs1`, the “activity change, negative = inhibition” value was 0.395%.

`CC(C)c1nnc(CN2CCOc3c(O)cc(-c4cccc(Cl)c4)cc3C2)o1`: the “activity change, negative = inhibition” value was 4.28%.

As to `Cc1ccc(N2NC(=O)/C(=C/C=C/c3ccco3)C2=O)cc1C`, the Potency is 39.8 µM (active).

As to `CC(C)c1ccc(S(=O)(=O)N2CCN(C(=O)c3ccc(N4CCCC4)c([N+](=O)[O-])c3)CC2)cc1`, the “activity change, negative = inhibition” value was 1.24%.

As for `O=C(CSc1nc2ccccc2nc1N1CCCCC1)Nc1cccc(Br)c1`, the “activity change, negative = inhibition” value is 56.1%.

Turning to `CCCn1nc(C(=O)Nc2sc3c(c2C(N)=O)CCC3)c2ccccc2c1=O`, the “activity change, negative = inhibition” value is -4.24%.

As for `Cc1cccnc1CN(C(=O)c1cc(COc2ccccc2)[nH]n1)C(C)C`, the “activity change, negative = inhibition” value was 42.5%.

As for `COc1ccc(C(=O)N(Cc2ccccc2)c2ccc(C)cc2)cc1S(=O)(=O)N1CCOCC1`, the “activity change, negative = inhibition” value was 1.7%.

`COc1ccc(Cl)cc1C(=O)OCCOc1ccccc1F`: the “activity change, negative = inhibition” value was 26.4%.

As to `O=C(CN1C(=O)CC2(CCCCC2)C1=O)c1c[nH]c2ccccc12`, the “activity change, negative = inhibition” value is 24.3%.

Take `O=C1[C@@H]2C[C@@H](CN2Cc2ccc3ccccc3n2)Oc2ccccc2N1Cc1ccccc1`: the Potency is 8.91 µM (active).

On to `CN(C)C(=O)c1nc2ccc(Cl)cn2c1CNCc1cccc(OC(F)(F)F)c1`, for which the “activity change, negative = inhibition” value is -10%.

In the case of `CC1(C)C2CC[C@]3(C)C(CC=C4[C@@H]5C[C@@](C)(CO)CC[C@]5(C(=O)O)CC[C@]43C)[C@@]2(C)CC[C@@H]1O` (stereo not given in full), the “activity change, negative = inhibition” value is 15.7%.

Regarding `CCN(CC)C(=O)[C@@H](C)C1CC[C@@]2(C)Cc3sc(N)nc3[C@@H](C)[C@@H]2[C@H]1O` (stereo not given in full), the “activity change, negative = inhibition” value was 48% [at 176 µM].

Regarding `COc1cccc(NC(=O)C2(C#N)CCCC2)c1`, the “activity change, negative = inhibition” value is 43.9%.

On to `Cc1ccc(Cl)c(OC(C)C(=O)NN)c1` (stereo not given), for which the “activity change, negative = inhibition” value was 10.7%.

Consider `Cc1ccc2cc(C(=O)NCc3cccnc3-n3cccn3)c(C)nc2c1`, for which the “activity change, negative = inhibition” value was 7.82%.

As for `COc1ccc2cc(CNC(=O)c3nccnc3N)ccc2c1`, the “activity change, negative = inhibition” value is -2.78%.

With `COc1ccccc1C(CNC(=O)CCc1nc(-c2ccsc2)no1)N1CCCC1` (stereo not given), the “activity change, negative = inhibition” value was 7.59%.

`O=C(NNC(=S)NC1CC2CCC1C2)c1ccc(Cl)cc1` (stereo not given): the “activity change, negative = inhibition” value is 0%.

Turning to `O=C(Cn1ccc2cc(Cl)ccc21)Nc1ccc2[nH]ccc2c1`, the “activity change, negative = inhibition” value was 1.07%.

Regarding `Cc1ccc(-c2nc3ccccc3o2)cc1NC(=O)C1CC1`, the “activity change, negative = inhibition” value was -4.05%.

On to `O=C(c1ccc2c(c1)OCO2)N1CCC(n2c(=O)[nH]c3ccccc32)CC1`, for which the “activity change, negative = inhibition” value was -25.6%.

On to `CC(C)CNc1nc(-c2ccc3c(c2)CCCN3S(C)(=O)=O)cs1`, for which the Potency is 14.1 µM (active).

Turning to `Cc1ccc(C)c(Oc2coc3cc(OC(=O)C(C)C)ccc3c2=O)c1`, the “activity change, negative = inhibition” value was -5.82%.

Regarding `C/C(=N\NC(=O)Cc1ccccc1[N+](=O)[O-])c1cccnc1`, the “activity change, negative = inhibition” value is 434%.

In the case of `COCCN1C(=O)[C@@H]2C[C@@H](CN2C(=O)Nc2ccccc2)Oc2ccccc21`, the “activity change, negative = inhibition” value was -7.35% [at 176 µM].

On to `Cc1cc(/C=N/n2cnnc2)c(C)n1-c1ccc2ncccc2c1`, for which the “activity change, negative = inhibition” value was -25.8%.

Consider `Cc1oc(C)c2c(=O)cc(-c3ccc4c(c3)OCO4)cc(OC(=O)c3ccc(Cl)cc3)c12`, for which the “activity change, negative = inhibition” value was 6.01%.

Turning to `N#CC1(c2ccc(N)cc2)CCCC1`, the “activity change, negative = inhibition” value was 13.6%.

`COc1ccc(C(C#N)=C2C=CC(=NO)c3ccccc32)cc1`: the Potency is 39.8 µM (active).

Consider `Cc1ccc(-c2nn(-c3ccccc3)cc2/C=C2\SC(=S)N(CCCCCC(=O)O)C2=O)o1`, for which the Potency is 31.6 µM (active).

For `COc1ccc(C)cc1CN(C)C(=O)CCn1ccc2ccccc21`, the “activity change, negative = inhibition” value was -19.6%.

Turning to `CC(=O)Oc1ccc(N(C(C)=O)S(=O)(=O)c2ccc3ccccc3c2)cc1Br`, the “activity change, negative = inhibition” value was 0%.

On to `Cc1nn(-c2ccc(C(C)C)cc2)c(C)c1[C@@H]1C=C[C@@H](NC(=O)CC2(CC(=O)O)CCCC2)C1`, for which the “activity change, negative = inhibition” value was 9.29%.

As to `CCOC(=O)c1sc(=S)n2c1[nH]c(=O)c1ccc(C(=O)OC)cc12`, the Potency is 15.8 µM (active).

Take `COc1ccc(C(=O)OCc2ccc(Br)cc2)c(OC)c1`: the “activity change, negative = inhibition” value was -24.9%.

With `C=CCNC(=S)/N=c1/ccccn1Cc1ccccc1`, the Potency is 44.7 µM (active).

Take `C/C(=N\NC(=O)c1cc2c(s1)CCC(C)C2)c1cccnc1` (stereo not given): the Potency is 5.01 µM (active).

As to `CCOc1ccccc1NC(=O)c1cnc(N2CCCCC2)c2ccccc12`, the “activity change, negative = inhibition” value is 7.78%.

Regarding `O=C(NCC1CCCO1)c1cc(Cl)c2c(c1)OCCO2` (stereo not given), the “activity change, negative = inhibition” value was 9.31%.

For `FC(F)(F)c1ccccc1-c1cc(NCc2ccccc2)ncn1`, the Potency was 15.8 µM (active).

With `O=C(Nc1nc(-c2ccncc2)cs1)C1COc2ccccc2O1` (stereo not given), the Potency is 14.1 µM (active).

Consider `COc1ccccc1NC(=O)C(=O)NCc1ccccc1`, for which the “activity change, negative = inhibition” value is -7.75%.

On to `COc1cc(/C=C/C2=CC(C)(C)NC(=S)N2)cc(OC)c1OC`, for which the Potency is 44.7 µM (active).

Consider `CC(C)(C)c1ccc(/C=N/NC(=O)c2ccccc2)cc1`, for which the “activity change, negative = inhibition” value was 27.4%.

Regarding `CCOc1ccc2[nH]c(=S)sc2c1`, the Potency is 35.5 µM (active).

As to `Cc1ccc2[nH]cc(C(C(=O)O)N3CCN(S(=O)(=O)c4ccccc4)CC3)c2c1` (stereo not given), the “activity change, negative = inhibition” value was -23.2%.

As for `Cc1ccc(C(=O)N2CCC3(CC2)NC(=O)N(Cc2ccc(F)cc2)C3=O)cc1`, the “activity change, negative = inhibition” value was 14.3%.

Regarding `Cc1cccc(-c2nc(SCc3ccc(Br)cc3)n3[nH]c(=O)cc3n2)c1`, the “activity change, negative = inhibition” value was -26.7%.

Take `CC(=O)c1c(N2CCN(c3ccc(F)cc3)CC2)nc(=S)n(-c2ccccc2)c1C`: the Potency is 44.7 µM (active).

In the case of `O=C(CSc1nnc(-c2ccncc2)n1C1CCCCC1)Nc1ccccc1`, the “activity change, negative = inhibition” value was -13.7%.

Take `CC(=O)C1=C(O)C(=O)N(c2cccnc2)C1c1ccc([N+](=O)[O-])cc1` (stereo not given): the “activity change, negative = inhibition” value is -19.4%.
